Assay outcomes from PubChem.
Sampled rows, rich in hits. Any-hit rate of the full collection: about 12%.
PLK1 PBD block: PLK1 (human) polo-box domain binding inhibition | P53350 | Plk1 PBD binding of FITC phosphopeptide, fluorescence polarization | Potency, µM, for the others: max response, negative = inhibition, most hits filed as inhibitors | 360,000 compounds, 2.8% hits; further: series mostly up to about 57 µM; on the % scale 0 is the no-effect control and ±100 the full control effect; nearly all actives have a fitted effect of over 65% in size
JMJD2A Tudor inh: JMJD2A Tudor domain (human) inhibition. Potency, µM (highest dose often 114 µM), inactives show at the highest dose activity change, negative = inhibition, usual class: inhibitors. AlphaScreen JMJD2A-Tudor / H3K4me3 peptide binding. O75164. 390,000 compounds, 4.4% hits; further: on the % scale 0 is the no-effect control and ±100 the full control effect; nearly all actives have a fitted effect of over 50% in size
Sfp inh: Sfp phosphopantetheinyl transferase inhibition; Q9F4F7; Biochemical Sfp PPTase activity, qHTS; Potency, µM, inactives show largest response in the series, negative = inhibition, hits mostly inhibitors; 310,000 compounds, 3.5% hits;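 further: the enzyme is Sfp with the accession as filed and its product quenches rhodamine fluorescence; 0% = enzyme reaction without inhibitor and -100% = no enzyme wells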
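Fluorescence-quenching assay: 15 nM Sfp-PPTase preincubated 15 min at room temperature with compound, then 5 uM rhodamine-CoA and 12.5 uM BHQ-2-labelled YbbR peptide added. Fluorescence (ex 525/em 598 nm) read at start and after 30 min; difference gives rate.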
BAZ2B block: blocks human BAZ2B; AlphaScreen BAZ2B-H3K14Ac peptide displacement; Potency, µM (series often up to 114 µM), without a hit: at the top dose activity change, negative = inhibition, hits mostly inhibitors; 360,000 compounds, 4.4% hits; AID 504333; further: on the % scale 0 is the no-effect control and ±100 the full control effect; nearly all actives have a fitted effect of over 60% in size
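In this displacement format the biotinylated H3(5-23) peptide acetylated at Lys14 serves as ligand at 50 nM, with BAZ2B at 50 nM in PBS pH 7.4 containing 0.01% Tween-20. Donor and acceptor beads are 10 ug/mL final.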
HP1b binding inh: HP1-beta chromodomain-methylated histone interaction inhibition. AlphaScreen HP1-beta / biotin-H3K9me3 peptide binding. Potency, µM (top dose mostly 114 µM), inactives show at the top dose activity change, negative = inhibition, hits mostly inhibitors. 390,000 compounds, 0.56% hits. AID 540317; further: nearly all actives have a fitted effect of over 70% in size
Target sequence (P83916 whole entry, looked up): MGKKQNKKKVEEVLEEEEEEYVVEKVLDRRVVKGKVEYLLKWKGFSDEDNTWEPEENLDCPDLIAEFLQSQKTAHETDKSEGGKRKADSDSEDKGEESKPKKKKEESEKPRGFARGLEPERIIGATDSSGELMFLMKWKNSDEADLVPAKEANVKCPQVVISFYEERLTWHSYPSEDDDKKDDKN
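Compound inhibition of the preformed complex between 50 nM HP1-beta and 50 nM biotinylated H3K9me3 peptide was read by AlphaScreen. Buffer was PBS pH 7.4 with 0.01% Tween-20. Incubations ran 30 min at room temperature, with 10 ug/mL donor/acceptor beads.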
G9a block: blocks human histone lysine methyltransferase G9a. 350,000 compounds, 8.8% hits. Potency, µM (doses to about 102 µM), for the others: top-dose activity, negative = inhibition, hits mostly inhibitors. Q96KQ7. G9a H3K9 monomethylation, AlphaScreen, 2 h. AID 504332; further: on the % scale 0 is the no-effect control and ±100 the full control effect; nearly all actives have a fitted effect of over 75% in size
Target sequence (Q96KQ7 913-1193 limits assumed): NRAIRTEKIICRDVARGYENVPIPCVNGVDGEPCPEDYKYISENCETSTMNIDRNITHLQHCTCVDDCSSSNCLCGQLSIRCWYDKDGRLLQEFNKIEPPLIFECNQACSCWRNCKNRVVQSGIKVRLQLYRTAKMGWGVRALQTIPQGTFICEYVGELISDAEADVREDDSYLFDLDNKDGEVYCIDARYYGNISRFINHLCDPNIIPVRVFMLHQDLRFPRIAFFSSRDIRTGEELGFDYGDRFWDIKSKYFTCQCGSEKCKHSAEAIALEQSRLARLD
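Step 1: enzyme (final 20 nM) with compound, 15 min RT. Step 2: substrate peptide 500 nM and SAM 20 uM, 2 h RT. Step 3: anti-H3K9me1 antibody and AlphaScreen beads, 10 min, then plate read.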
The depositor's hits bear a star; ? = inconclusive; . = no result shown; [ ] = another dose, or the depositor's remark. The call rests on the fitted dose curve; in most records, active means well fitted curve in the direction sought with a large enough effect; inconclusive means small, poorly fitted or top-dose-only effect, or another doubt; inactive means no such curve, though single readings can be large; an effect the other way counts as inactive or inconclusive. Potency means the concentration at half of the fitted maximal effect.

SMILES	PLK1 PBD block	JMJD2A Tudor inh	Sfp inh	BAZ2B block	HP1b binding inh	G9a block
N#CCCC(CCC#N)C1=NCCc2ccccc21	0%	-14%	9%	-3%	42%	.
CC(C)(C)OC(=O)Cc1nnc(-c2nc3ccccc3[nH]2)s1	.	-32%	.	.	.	.
CCN(CC)CCNC(=O)c1cc(-c2ccco2)nc2ccccc12	?	63µM*	-10%	-29%	-2%	32µM*
Cc1nnc(N/N=C/c2cc(C)n(-c3ccc(F)cc3)c2C)n1N	3%	-30%	45µM*	50µM*	2%	?
Cc1ccc2c(c1)CC1(CN2C)C(=O)OC2(CCCCC2)OC1=O	-20%	-22%[57.1 µM]	-5%	2%	62%	50µM*
COc1cc(/C=C2/C(=O)NN(c3ccc(Cl)cc3)C2=O)ccc1OC(=O)c1ccco1	2.7µM*	?	?	?	-35%	?
O=C(CNCc1ccc(Cl)cc1)Nc1ccc(C(=O)N2CCCCCC2)cc1	0%	3.5µM*	-21%	50µM*	?	7.9µM*
Cc1nc(N2CCN(S(=O)(=O)c3ccccc3C#N)CC2)c2c(-c3ccccc3)csc2n1	-6%	-6%	.	6%	33%	4%[12.7 µM]
Clc1ccc(N/N=C/c2cccnc2)cc1	-1%	?	-7%	?	3%	4µM*
O=S(=O)(c1ccsc1)N1CCN(c2nc(-c3cccs3)nc3ccccc23)CC1	.	-14%	.	.	.	.
CCOc1ccc(C(=O)c2ccc(OC)c(O)c2O)cc1	.	.	-52%	.	.	-46%[2.33 µM]
COC(=O)[C@@]1(C)C=C[C@@H](Cc2ccccc2)N1C(=O)c1ccccc1	.	.	22%	.	.	.
O=C(OCc1cc(=O)n2c(n1)sc1ccccc12)c1ccc(O)cc1O	-29%	-20%	5%	-37%	29%	?
Cc1ccc(-c2c[n+](Cc3ccc(Cl)cc3)c3n2CCC3)cc1	-5%	-10%	19%	-26%	-3%	-23%
CC(=O)NCCNc1nc2cc(-c3cccc(C(F)(F)F)c3)sc2c(=O)n1C	-8%	.	.	.	.	.
COc1cc(OC)cc(-c2c(C#Cc3ccsc3)c3cc(-c4ccc5c(c4)OCO5)ccc3n2C)c1	8%	-10%	.	.	58%	.
Cc1ccc2[nH]c(C)c(CCNC(=O)c3c(N)no[n+]3[O-])c2c1	0%	50µM*	-7%	?	71µM*	?
O=c1[nH]cnc2sc3c(c12)CN(Cc1ccccc1)CC3	-4%	-12%	5%	0%	2%	25µM*
COc1ccc(-c2csc(=Nc3ccccc3)n2CCO)cc1	-21%	45µM*	-7%	13µM*	?	40µM*
CCc1sc(-c2cc3cccc(OC)c3oc2=O)nc1-c1cc(C)ccc1C	.	37%[57.1 µM]	.	.	55%[57 µM]	.
Cc1ccc(NC(=O)C(C)Sc2nnc(C)n2C)cc1 (stereo not given)	-6%	-4%	71µM*	?	19%	-21%[0.501 µM]
COc1ccc2nc(N3C(=O)C(O)=C(C(=O)c4ccco4)C3c3ccccc3OC)sc2c1 (stereo not given)	?	-2%	17%	?	30%	35µM*
COc1cc2cc(CCOC(=O)c3ccc(C#N)cc3)oc(=O)c2cc1OC	-5%	-12%	.	1%	61%	10%[0.501 µM]
CCOc1ccc(OCCC(=O)OCC(=O)N2CCN(c3ccc(OC)cc3)CC2)cc1	3%	5%	.	3%	15%	-44%
Cc1cccc([N+](=O)[O-])c1NC(=O)COC(=O)c1nc2nccc(C)n2n1	2%	7%	.	7%	26%	-8%[12.7 µM]
SMILES	PLK1 PBD block	JMJD2A Tudor inh	Sfp inh	BAZ2B block	HP1b binding inh	G9a block
Cc1n[nH]c(C)c1SCC(=O)Nc1ccc(F)cc1	-12%	-17%	22%	1%	26%	10%[59 µM]
O=C(NC(=S)NNC(=O)c1ccccc1O)c1ccccc1	-15%	32µM*	10%	?	6%	32µM*
CCCOc1ccc(C(=O)CCNC(Cc2c[nH]c3ccccc23)C(=O)O)cc1 (stereo not given)	5.3µM*	-8%	?	-20%	44%	7.9µM*
COc1ccc(Br)cc1CN1C(=O)NC2(CCCCCC2)C1=O	-5%	-8%	-4%	5%	17%	31%
Brc1ccc(OCCCN2CCOCC2)cc1	-7%	4.5µM*	-27%	?	?	28µM*
CCCCCNCc1cccn1C	-11%	-30%	10%	-37%	6%	8%[59 µM]
CC(C)C[C@@H](NC(=O)[C@@H](O)[C@H](N)Cc1ccccc1)C(=O)O	.	.	14%	.	.	17%[59 µM]
C=CC[n+]1c(C)csc1Nc1cccc(Br)c1	2%	?	-16%	.	?	32µM*
CN(CC(=O)N1CCCCCC1)S(=O)(=O)c1ccc(Br)s1	0%	18%	-7%	8%	32%	14%[59 µM]
COc1ccc2oc(=O)c(C(=O)NCc3ccccc3)cc2c1	-3%	-10%	24%	2%	34%	32%
Cc1ccc(F)cc1NC(=O)COC(=O)COc1ccc(C#N)cc1	-10%	-12%	.	-5%	-22%	5%[0.501 µM]
COc1ccc(-c2nc3ccccc3c(=O)n2Cc2ccco2)cc1COc1ccc(NC(C)=O)cc1	.	-21%	.	.	.	.
Cc1nc2cc(NC(=O)Nc3ccc(N4CCOCC4)cc3)ccc2n1C	-2%	-19%	8%	-22%	18%	8.9µM*
O=C(O)CCCN1C(=O)C2C3CC(C2C1=O)C1C(c2ccccc2)c2sc(=O)[nH]c2SC31 (stereo not given)	-21%	-5%	?	.	26%	?
CC1CN(C(=O)c2ccc(CNS(=O)(=O)c3cccc(Cl)c3)cc2)CC(C)O1 (stereo not given)	1%	-7%	15%	-3%	25%	4%
COc1cccc(N2CCN(C(=O)c3ccc(CS(=O)c4ccc(C)cc4)o3)CC2)c1 (stereo not given)	-19%	-11%	8%	-27%	3%[57 µM]	50µM*
COC(=O)c1sc2cccc(F)c2c1S(=O)(=O)Nc1ccc(N(C)C)cc1	.	?	.	?	-12%	11µM*
